Compounds with a hit are over-represented: about 7% of the library has one in this group of screens.
USP30 inh = inhibitors of human USP30 deubiquitinase | inhibition, % at 25 µM | AID 1645860 | Q70CQ3 | purified USP30, Ub-rhodamine cleavage fluorescence | 47,000 tested, 5.3% active
USP28 block = inhibitors of human USP28 deubiquitinase | inhibition, % at 25 µM | AID 1645857 | 47,000 tested, 3% active | Q96RU2 | purified USP28, Ub-rhodamine cleavage fluorescence, 30 min
Target sequence (Q96RU2 whole entry, looked up): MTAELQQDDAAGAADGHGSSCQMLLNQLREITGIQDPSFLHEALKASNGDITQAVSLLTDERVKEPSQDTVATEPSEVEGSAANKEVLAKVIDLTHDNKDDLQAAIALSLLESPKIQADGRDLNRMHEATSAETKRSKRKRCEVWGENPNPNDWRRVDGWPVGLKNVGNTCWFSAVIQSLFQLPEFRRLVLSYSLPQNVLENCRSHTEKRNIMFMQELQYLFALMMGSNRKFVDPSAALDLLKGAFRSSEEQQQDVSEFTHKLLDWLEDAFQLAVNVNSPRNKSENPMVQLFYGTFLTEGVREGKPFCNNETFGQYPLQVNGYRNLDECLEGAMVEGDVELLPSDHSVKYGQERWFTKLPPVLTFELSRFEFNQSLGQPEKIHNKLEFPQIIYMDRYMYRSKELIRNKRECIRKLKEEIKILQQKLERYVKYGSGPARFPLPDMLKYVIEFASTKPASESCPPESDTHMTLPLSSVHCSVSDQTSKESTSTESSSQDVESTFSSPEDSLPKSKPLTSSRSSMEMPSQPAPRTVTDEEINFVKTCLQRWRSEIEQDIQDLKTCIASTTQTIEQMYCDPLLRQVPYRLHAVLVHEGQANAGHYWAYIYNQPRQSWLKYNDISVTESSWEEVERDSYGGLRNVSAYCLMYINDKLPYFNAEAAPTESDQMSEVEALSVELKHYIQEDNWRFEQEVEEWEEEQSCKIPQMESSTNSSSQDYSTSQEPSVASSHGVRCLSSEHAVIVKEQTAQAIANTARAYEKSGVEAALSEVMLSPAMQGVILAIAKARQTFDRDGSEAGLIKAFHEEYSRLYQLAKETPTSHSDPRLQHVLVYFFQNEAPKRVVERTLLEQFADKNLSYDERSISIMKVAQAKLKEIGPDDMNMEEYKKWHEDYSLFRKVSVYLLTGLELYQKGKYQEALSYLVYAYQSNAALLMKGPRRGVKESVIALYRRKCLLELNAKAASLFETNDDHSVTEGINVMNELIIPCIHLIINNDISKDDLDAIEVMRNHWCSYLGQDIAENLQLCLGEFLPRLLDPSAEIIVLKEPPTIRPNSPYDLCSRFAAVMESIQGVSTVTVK
Numbers without * were called inactive; i = inactive. No stated cut-off is given here; in the data, active means inhibition above about 30%; inactive means the rest.

SMILES	USP30 inh	USP28 block
COc1ccc(NS(=O)(=O)c2ccc(N3CCOCC3)c(NC(=O)c3ccc(S(=O)(=O)N4CCOCC4)cc3)c2)cc1	19.1	-0.3
N#Cc1ccc(OCC(=O)Nc2ccc(F)c(S(=O)(=O)N3CCOCC3)c2)cc1	-15.0	-8.0
Cc1nc(-c2ccccc2)sc1C(=O)NCc1ccc2c(c1)OCO2	21.0	5.6
CN(C)CCNC(=O)c1ccc(N2CCc3ccccc32)s1	-47.7	19.0
Cc1ccc([C@H]2C[C@@H](O)[C@@H](O)[C@@H]2NC(=O)c2ccccc2)cc1	36.9*	3.5
N#Cc1cc2c([nH]c1=O)CC(c1ccccc1)C/C2=N\Nc1ccccc1 (stereo not given)	-54.4	-4.5
Cc1cc(C)cc(N2C(N)=NC(N)=NC2c2ccccc2F)c1 (stereo not given)	36.9*	13.2
COc1cc(Cl)c(C)cc1NC(=O)c1cc2c(CO)cnc(C)c2oc1=Nc1ccccc1	15.3	8.2
CCC(=O)Nc1cccnc1-c1ccc(C(=O)Nc2cccc(OC)c2)cc1	0.1	56.9*
Brc1ccc(Nc2nc(-c3ccccn3)nc3ccccc23)cc1	90.4*	93.4*
CCOC(=O)N1CCC(NC(=O)C2CCCN(c3nc4ccccc4o3)C2)CC1 (stereo not given)	12.4	0.5
COc1cc(C(=O)OCC(=O)N2CCC(Cc3ccccc3)CC2)c([N+](=O)[O-])cc1OC	44.1*	20.9
CNc1nc(C(N)=O)c(NC(=O)c2ccccc2F)s1	-77.1	-29.0
OCCCNc1cc(-c2cccc(C(F)(F)F)c2)nc(-c2ccccn2)n1	-12.3	-9.1
CCc1cc(CN2CCN(CCO)CC2)c(NC(=O)c2ccccc2)s1	-13.2	-16.2
COc1ccccc1N1CCN(C(=O)c2noc3c2CCc2sccc2-3)CC1	-20.0	11.3
O=C(Nc1ccc2c(c1)OCCO2)c1ccc(N2CCCC2=O)cc1	67.3*	44.8*
CC(c1cc2ccccc2o1)N(C)c1ncnc2sccc12 (stereo not given)	-7.0	34.7*
CC(C)c1nnc(-c2ccc(=O)n(CC(=O)Nc3ccccc3)c2)o1	-0.5	-0.2
Cc1ccc(S(=O)(=O)N2CCCCC2)cc1NC(=O)c1ccc(C#N)cc1	-14.0	4.0
Cc1c(Cl)cccc1NC(=O)C1CCCN(c2nnc(-n3cccc3)s2)C1 (stereo not given)	-45.2	-13.2
CCc1cccc2c(C(=O)COc3ccc(C#N)cc3)c[nH]c12	90.6*	70.7*
COc1ccc(C)cc1NC(=O)CN1CCC(Cc2ccccc2)CC1	17.7	2.2
Cc1cc(C(=O)N2C[C@H](OCc3csc(C)n3)[C@H]3COC[C@H]32)no1	-0.4	-0.1
Cc1ccc(N2C(=O)c3cccnc3C2CC(=O)NCc2ccccc2)cc1 (stereo not given)	23.4	3.5
SMILES	USP30 inh	USP28 block
O=C(O)c1cccc(S(=O)(=O)Nc2ccc(Cc3ccncc3)cc2)c1	-9.2	-8.0
Cc1c(C(=O)NCC(F)(F)F)nnn1-c1cccc2c1CCN(CC1CC1)C2	-126.6	-30.4
O=C1CCCN1CCCNc1nc(-c2ccncc2)nc2c1CCC2	1.5	-2.3
CC1(C)OC(=O)[C@@]2(C)N[C@]1(C)C[C@@H]2C(=O)Nc1ccc2[nH]ccc2c1	-0.6	-9.2
CCS(=O)(=O)N1CCOC2(CCCN(c3ncc(F)cn3)C2)C1 (stereo not given)	-15.1	-3.3
Cc1oc(-c2[nH]ncc2C(=O)N(C)C)cc1S(=O)(=O)Nc1ccccc1	30.3*	13.9
O=c1cc(-c2cncc(Br)c2)nc(-c2ccccc2)[nH]1	30.1*	6.1
CCc1cccc(CC)c1NC(=O)C1CC(=O)N(Cc2ccccc2)C1 (stereo not given)	15.8	10.2
CCn1c2ccccc2c2cc(NC(=O)COc3ccccc3C#N)ccc21	-72.4	-33.9
O=C(/C=C/c1cnc2ccccc2c1)NCc1ccccc1	41.4*	16.6
O=C(Nc1ccc2c(c1)OCO2)C(Cc1cc(Cl)cc2c1OCOC2)C(=O)c1ccccc1 (stereo not given)	1.5	-4.1
COc1ccc(OC)c(S(=O)(=O)Nc2cccc(-c3nc4cccnc4s3)c2)c1	-44.0	9.2
CC(C)=CCc1c2c(c3occ(-c4ccc(O)c(O)c4)c(=O)c3c1O)C=CC(C)(C)O2	78.7*	68.9*
COc1ccc(-c2noc(CSc3nnc(-c4ccc5c(c4)OCCO5)n3C)n2)cc1	10.8	11.3
N#Cc1cn(CC(=O)N2CCc3ccccc32)c2ccccc12	53.3*	51.9*
O=S(=O)(c1cccc(Cl)c1F)N1CCC2(CC1)CC2c1nc(-c2cccnc2)no1 (stereo not given)	16.9	0.5
NS(=O)(=O)c1cc(C(=O)OCC(=O)c2ccc3c(c2)OCCO3)ccc1Cl	-11.5	69.9*
CN(Cc1ccc(C(F)(F)F)cc1)C(=O)c1nc2n(n1)-c1ccccc1S(=O)(=O)N2	-6.5	-22.2
C/C(=C\CO)CC/C=C(\C)C(=O)O	23.7	2.7
COc1ccc(NC(=O)c2cc3c(CO)cnc(C)c3oc2=Nc2cccc(F)c2)c(OC)c1	33.5*	6.5
CC(Nc1ccc(C(F)(F)F)cc1[N+](=O)[O-])C(=O)OCC(=O)NC1CCCC1 (stereo not given)	-64.7	-37.5
C=C1CCC[C@]2(C)C[C@H]3OC(=O)C(CN(C)C[C@@H](O)c4cccc(O)c4)[C@H]3C[C@@H]12 (stereo not given in full)	-52.8	-9.5
Cc1ccccc1Sc1ccc(NC(=O)c2ccc(F)cc2)cc1C#N	-21.8	-25.2
NS(=O)(=O)c1ccc(CCNC(=O)c2ccc3c(=O)n4c(nc3c2)CCCC4)cc1	15.3	24.0
CNS(=O)(=O)c1cc(C(=O)Nc2nnc(C3CC3)s2)ccc1Cl	2.5	1.8
SMILES	USP30 inh	USP28 block
O=C(CCn1c(=O)c2sccc2n(CC(=O)OCc2ccccc2)c1=O)NCc1ccc2c(c1)OCO2	52.2*	15.7
CC1CCN(S(=O)(=O)c2ccc3nc(N4CCC5(CC4)OCCO5)ccc3c2)CC1	-0.5	-5.6
CS(=O)(=O)Nc1ccc(-c2noc(-c3ccccn3)n2)cc1	11.2	4.8
Cc1ccc(-n2cc(C(=O)NCCCc3ccccc3)nn2)cc1	48.8*	16.6
COc1ccc(Cl)cc1N(C)C(=O)c1noc2c1CCc1sccc1-2	33.8*	22.7
COc1ccc(Cn2nc(-c3ccccc3)cc2-c2ccccc2O)cc1	43.4*	20.6
Clc1cccc(CNc2cc(-n3ccnc3)ncn2)c1	-26.9	28.2
Cc1ccccc1Cc1nc(-c2ccnc(N3CCOCC3)c2)no1	12.9	32.4*
O=C(CN1CCN(C(=O)c2cc3ccccc3o2)CC1)N1CCCCCC1	19.0	10.6
O=C(Cc1nnc(-c2cnccn2)o1)Nc1ccc(F)c(Cl)c1	16.5	14.0
CC1(C(=O)NCc2ccc(F)cc2)Cn2nc(-c3ccco3)cc2C(=O)N1c1ccc2c(c1)OCCO2 (stereo not given)	5.0	35.3*
O=S(=O)(Nc1ccccn1)c1ccc(N2CCC(Cc3ccccc3)CC2)nc1	28.6	19.0
Cc1ccccc1-c1nnc(-c2ccc(C(=O)NCc3ccccc3F)cc2)o1	66.1*	27.8
CC(OC(=O)c1ccc(N2CCCC2=O)cc1)C(=O)Nc1ccc2c(c1)OCCO2 (stereo not given)	19.8	5.8
CC(NC(=O)c1ccccc1)c1nc2ccccc2n1CC(=O)Nc1ccc(OC(F)(F)F)cc1 (stereo not given)	18.8	7.4

Assay outcomes from PubChem BioAssay.
